# Compound activity as filed in PubChem BioAssay.
# An excerpt weighted towards active compounds, which were near 18% of everything screened.
# PLK1 PBD block: inhibitors of human PLK1 polo-box domain binding | P53350 | Plk1 PBD binding of FITC phosphopeptide, fluorescence polarization | Potency, µM, for the others: max response, negative = inhibition, usual class: inhibitors | AID 720504 | 360,000 compounds, 2.8% hits; note: series mostly up to about 57 µM; nearly all actives have a fitted effect of over 65% in size
# KAT2A inh: inhibitors of human GCN5L2 histone acetyltransferase. Q92830. GCN5L2 HAT assay, ThioGlo1 CoA-SH fluorescence. Potency, µM (titrated, usually from 58.9 µM), without a hit: top-dose activity change, negative = inhibition, usual class: inhibitors. 390,000 compounds, 0.21% hits. AID 504327
#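 Free CoA generated was detected with ThioGlo1 (50uM) fluorescence at Ex340nm/Em540nm, read immediately and after 20 min at room temperature. Enzyme, 20 nM in HEPES pH 7.5 buffer, saw compounds 15 min before adding 75uM H3(1-25) peptide and 70uM acetyl-CoA.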
# TDP1 block: TDP1 (human) enzyme inhibition. recombinant TDP1, AlphaScreen DNA substrate cleavage. Potency, µM (series often up to 130 µM), inactives show at the highest dose activity change, negative = inhibition, hits mostly inhibitors. 350,000 compounds, 0.28% hits. AID 485290; note: nearly all actives have a fitted effect of over 40% in size
#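 Recombinant human Tdp1 (E. coli-expressed, 1 nM final) preincubated with compounds 15 min at room temperature, then 5'-biotin/3'-phosphotyrosine-FITC DNA substrate (15 nM final) added for 5 min. AlphaScreen beads (10 ug/ml final) added 10 min; cleavage lowers signal.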
# VDR inh: inhibitors of human vitamin D receptor; P11473; VDR-SRC2-3 peptide fluorescence polarization, 2 h; Potency, µM, without a hit: max response, negative = inhibition, most hits filed as inhibitors; 400,000 compounds, 0.93% hits; AID 504847
# Target sequence (P11473 whole entry, looked up): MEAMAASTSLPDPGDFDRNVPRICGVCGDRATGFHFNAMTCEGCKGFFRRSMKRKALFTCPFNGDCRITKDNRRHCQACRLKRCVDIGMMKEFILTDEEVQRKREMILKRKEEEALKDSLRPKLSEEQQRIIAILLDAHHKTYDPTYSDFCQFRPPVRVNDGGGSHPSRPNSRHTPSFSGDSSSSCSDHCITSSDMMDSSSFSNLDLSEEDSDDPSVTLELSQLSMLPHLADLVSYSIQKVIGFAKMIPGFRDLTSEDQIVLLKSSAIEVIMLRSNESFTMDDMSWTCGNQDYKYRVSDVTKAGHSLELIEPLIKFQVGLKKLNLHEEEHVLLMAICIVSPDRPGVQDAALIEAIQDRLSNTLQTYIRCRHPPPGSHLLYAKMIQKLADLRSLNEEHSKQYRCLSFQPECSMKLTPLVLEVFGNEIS
#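 VDR–SRC2-3 interaction, FP format. Cmpds 23 nl via pintool, brief spin, 2 h ambient incubation.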
# TDP1 cell CPT: growth inhibition of DT40 Tdp1-/-;hTDP1 cells with camptothecin (screen for TDP1 inhibitors). chicken DT40 Tdp1-/-;hTDP1 cells + 20 nM CPT, ATP luminescence, 48 h. Potency, µM (top dose mostly 46.2 µM), inactives show top-dose activity change, negative = growth inhibition, most hits filed as inhibitors. 420,000 compounds, 12% hits; note: nearly all actives have a fitted effect of over 55% in size
#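 Chicken DT40 Tdp1-/- cells complemented with human TDP1, 400 cells/well, exposed to compounds plus 20 nM camptothecin for at least 48 h at 37 C; viability read as ATP content by CellTiter-Glo luminescence.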
# TDP1 cell noCPT: qHTS for Inhibitors of human tyrosyl-DNA phosphodiesterase 1 (TDP1): qHTS in cells in absence of CPT; DT40 Tdp1-/- hTDP1 cells, no CPT, ATP luminescence, 48 h; Potency, µM (top dose mostly 46.2 µM), for the others: top-dose activity change, negative = growth inhibition, most hits filed as inhibitors; 420,000 compounds, 15% hits; note: nearly all actives have a fitted effect of over 55% in size
#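 Chicken DT40 Tdp1-/- cells complemented with human TDP1, screened without camptothecin (DMSO vehicle only), 400 cells/well. Compounds pin-transferred, cells incubated at 37 °C for at least 48 hr. Growth read as ATP-dependent luminescence (CellTiter-Glo, 30 min at RT).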
# Active calls of the source: *; ? = inconclusive; . = no result given; [ ] = remark or other dose. Calls come from the whole dose curve; as a rule, active = well fitted curve in the direction sought with a large enough effect; inconclusive = small, poorly fitted or top-dose-only effect, or another doubt; inactive = no such curve, though single readings can be large; an effect the other way counts as inactive or inconclusive. % is set by controls: 0 for no effect and ±100 for the full control effect; potency is the fitted concentration of half-maximal effect.
SMILES,PLK1 PBD block,KAT2A inh,TDP1 block,VDR inh,TDP1 cell CPT,TDP1 cell noCPT
COc1ccc([C@H]2CC(=O)C=C(c3cccc(Br)c3)C2)cc1OC,-4%,-1%,4%,-8%,?,13µM*
CCCCS(=O)(=O)Nc1ccc(C)cn1,21µM*,-4%,4%,?,?,?
COc1ccc(/C=C/C(=O)c2ccc(NC(=O)c3cccs3)cc2)cc1OC,2%,-6%,3%,7%,18µM*,23µM*
O=C(CCn1ccc2cc(S(=O)(=O)N3CCCC3)ccc21)NCc1ccccc1,?,-6%,-1%,2%,-29%,-7%
COc1ccc(-c2noc(CCC(=O)N3CCN(c4ccccc4F)CC3)n2)cc1,-25%,-6%,1%[56.1 µM],-21%,-16%,-16%
CC(C)CN(C(=O)C1CSC2(C)CCC(=O)N12)c1c(N)n(Cc2ccccc2)c(=O)[nH]c1=O (stereo not given),6%,-2%,3%,21%,-15%,7%
CC(C)OC(=O)c1ccc2ccc(-c3ccccc3)nc2c1,-1%,.,.,.,?,16µM*
CCOc1ccc(NC(=O)c2oc3ccccc3c2NC(=O)Cc2ccc(F)cc2)cc1,.,-6%,1%,4%,-6%,?
Cc1ccc(NS(=O)(=O)c2cc(NC(=O)c3ccc4c(c3)NC(=O)CS4)ccc2C)c(C)c1,9.5µM*,-12%,5%,?,?,?
S=C(c1ccc(-c2cccc(Cl)c2)o1)N1CCCCC1,?,-4%,8%,4%,-4%,?
CC1C(=O)N(Cc2cn(Cc3ccco3)nn2)CCS(=O)(=O)N1Cc1ccc(-c2ccc(Cl)cc2)cc1 (stereo not given),-4%,.,.,.,18µM*,13µM*
COc1ccccc1NS(=O)(=O)c1cc(NC(=O)CCNC(C)=O)ccc1N1CCCCC1,-22%,-13%,3%,-8%,-22%,-23%
CC(CNC(=O)CCc1cn(Cc2ccccc2Cl)c2ccccc12)c1ccccc1 (stereo not given),.,-6%,3%,8%,?,?
O=C(O)CCCCCCCCCCCc1ccccc1,24µM*,?,6%,-13%,9%,-2%
CCOC(=O)N1CCC(N(CCN(C)C)C(=S)Nc2ccc(F)c(Cl)c2)CC1,-14%,-7%,3%,-17%,-3%,8%
COc1ccccc1CNC(=O)c1ccc(CSc2nc3ccncc3n2Cc2cccc(F)c2)cc1,.,-3%,8%,7%,?,18µM*
O=S(=O)(c1ccc(Cl)cc1)N1CCN(c2nc(Nc3cc(Cl)ccc3O)nc3ccccc23)CC1,.,.,2%[96 µM],-15%,?,?
C[N+](C)(CCOc1ccccc1)Cc1cccs1,.,.,.,.,6%,-25%
CCOC(=O)Cc1csc(SCC(=O)NC2CCCC2)n1,-9%,-3%,-2%,9%,-6%,-9%
COc1cc(/C=N/Nc2nc3c(c(=O)n(C)c(=O)n3C)n2Cc2ccccc2)ccc1OC(=O)c1ccco1,-9%,-3%,3%,8%,5.8µM*,5.2µM*
CC(C)CN1CC2(CCN(C(=O)c3ccco3)CC2)C1,.,-3%,.,-4%,2%,-7%
Cc1noc(C)c1-c1ccc2ncnc(NCc3cccc(-c4ccccc4)c3)c2c1,.,-5%,10%,.,.,.
COc1ccc(OC)c(NC(=O)c2nnn(Cc3ccc(Br)cc3F)c2N)c1,?,-6%,7%,-2%,8.2µM*,18µM*
CCOC(=O)c1ccc(NC(=O)CSc2ccc(-c3ccccn3)nn2)cc1,-7%,2%,2%,-7%,21µM*,18µM*
Oc1cccc(-c2nc(-c3cccs3)c(-c3cccs3)[nH]2)c1,.,-4%,7%,1%,?,?
SMILES,PLK1 PBD block,KAT2A inh,TDP1 block,VDR inh,TDP1 cell CPT,TDP1 cell noCPT
CN1CCc2c(sc(NC(=O)c3cc(Cl)sc3Cl)c2C(N)=O)C1,0%,?,.,0%,?,21µM*
O=C(/C=C/c1c(Cl)cccc1Cl)NCc1ccco1,-5%,1%,1%,-3%,?,5.8µM*
CC1CCN(S(=O)(=O)c2ccc3c(c2)c(=O)c(C(=O)NCc2ccco2)cn3C)CC1,5%,-9%,5%,-10%,21µM*,21µM*
CCCCCc1c(O)nc(SCCN2CCOCC2)[nH]c1=O,?,-5%,5%,-12%,-10%,-2%
Cc1cc(Cl)c(OCCOCCN2CCCC(C)C2)c(Br)c1 (stereo not given),9%,-4%,0%,-7%,29µM*,16µM*
O=C(Cn1cnc2c(cnn2-c2ccccc2)c1=O)N1CCOCC1,2%,1%,7%,-13%,-7%,-9%
Cc1ccnn1CC(=O)N/N=C/c1ccc([N+](=O)[O-])s1,-9%,-9%,-1%,5%,26µM*,23µM*
CCOc1cccc(C(=O)Nc2ccc(N3CCCC3)cc2)c1,-3%,-15%,.,-8%,-19%,16µM*
CCOc1ccc(S(=O)(=O)N2CCN(Cc3ccc4c(c3)OCO4)CC2)cc1OCC,2%,-3%,.,10%,?,-8%
O=C(Cn1c(=O)oc2cc(S(=O)(=O)N3CCCCC3)ccc21)NCc1ccc(F)cc1,.,-6%,0%,5%,5.2µM*,5.8µM*
CCCCn1c(NC(=O)c2ccccc2)c(C#N)c2nc3ccccc3nc21,-26%,?,9%,?,26µM*,18µM*
Cc1cccc(-c2nnc(SCC(=O)NCc3ccc4c(c3)OCO4)n2C)c1,-6%,-3%,3%,3%,-14%,?
COc1ccc(CN(C(=O)Nc2cccc(OC)c2)C2CCN(C(C)=O)CC2)cc1,.,-1%,-4%,-5%,-13%,-16%
CS(=O)(=O)N1CCC2(CCCN(c3ncccn3)C2)CC1,.,2%,.,8%,6%,-18%
O=C(COc1ccc(C(=O)c2ccc(F)cc2)cc1)NCc1ccc(F)cc1,-3%,8%,-8%,-27%,3.3µM*,4.6µM*
O=C1C2=C(c3ccccc31)[N+](=O)C1CCCCC1N2[O-] (stereo not given),?,3%,3%,?,23µM*,15µM*
N#C/C(=C(/O)c1ccc2c(c1)OCO2)c1nc2cc(C(F)(F)F)ccc2s1,?,-4%,.,-4%,10µM*,15µM*
Cc1cc(/C=N/NC(=O)C(=O)NCc2ccccn2)c(C)n1-c1cccc(Br)c1,0%,0%,7%,11%,?,?
COc1cccc(C(c2nnnn2Cc2ccco2)N2CCN(Cc3ccccc3)CC2)c1OC (stereo not given),8%,-8%,10%,-13%,?,-19%
C=Nc1ccc(/C=C/c2ccnc3ccccc23)cc1,.,.,.,.,22µM*,11µM*
O=C(O)c1ccc(-n2ncc3c2/C(=C/c2cccc([N+](=O)[O-])c2)CC3)cc1,?,-3%,.,-4%,16µM*,?
O=C1CC(N2CCCCCC2)C(=O)N1c1ccc2c(c1)OCO2 (stereo not given),-3%,-15%,9%,6%,3.7µM*,6.3µM*
